Most compounds without a hit are left out; they make up all but 2.4% or so of the library.
Pol kappa inh – qHTS for Inhibitors of Polymerase Kappa; purified Pol kappa, fluorescent DNA synthesis assay, 10 min; DNA polymerase kappa (Homo sapiens), Q9UBT6; 400,000 tested, 0.53% active; Potency, µM (series often up to 107 µM), inactives show top-dose activity, negative = inhibition, usual class: inhibitors; AID 588579, 2011; note: potency is the fitted concentration of half-maximal effect; % is set by controls: 0 for no effect and ±100 for the full control effect
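Inhibition of 10 nM Pol kappa is measured by a fluorescent read-out at 0 and 10 min following addition of 50 nM substrate (final), with a 15-min room-temperature compound preincubation.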
Pol beta inh-1 – qHTS Assay for Inhibitors of DNA Polymerase Beta | Potency, µM (series often up to 114 µM), inactives show at the highest dose activity change, negative = inhibition, hits mostly inhibitors | P06746 | 340,000 tested, 1.3% active | Pol beta primer extension/strand displacement, fluorescence kinetic; note: potency is the fitted concentration of half-maximal effect; % is set by controls: 0 for no effect and ±100 for the full control effect
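Homogeneous kinetic assay of primer extension and strand displacement by 10 nM Pol beta, preincubated 15 min at room temperature with compound before 50 nM substrate (final) was added. Read at 0 and 10 min; four-parameter Hill fit.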
Pol eta inh – qHTS for Inhibitors of Polymerase Eta; DNA polymerase eta (Homo sapiens), Q9Y253; recombinant Pol eta, fluorescent DNA replication assay; Potency, µM (titrated, usually from 114 µM), for the others: top-dose activity change, negative = inhibition, actives largely listed as inhibitors; 390,000 tested, 1.2% active; note: potency is the fitted concentration of half-maximal effect; % is set by controls: 0 for no effect and ±100 for the full control effect
Target sequence (Q9Y253 whole entry, looked up): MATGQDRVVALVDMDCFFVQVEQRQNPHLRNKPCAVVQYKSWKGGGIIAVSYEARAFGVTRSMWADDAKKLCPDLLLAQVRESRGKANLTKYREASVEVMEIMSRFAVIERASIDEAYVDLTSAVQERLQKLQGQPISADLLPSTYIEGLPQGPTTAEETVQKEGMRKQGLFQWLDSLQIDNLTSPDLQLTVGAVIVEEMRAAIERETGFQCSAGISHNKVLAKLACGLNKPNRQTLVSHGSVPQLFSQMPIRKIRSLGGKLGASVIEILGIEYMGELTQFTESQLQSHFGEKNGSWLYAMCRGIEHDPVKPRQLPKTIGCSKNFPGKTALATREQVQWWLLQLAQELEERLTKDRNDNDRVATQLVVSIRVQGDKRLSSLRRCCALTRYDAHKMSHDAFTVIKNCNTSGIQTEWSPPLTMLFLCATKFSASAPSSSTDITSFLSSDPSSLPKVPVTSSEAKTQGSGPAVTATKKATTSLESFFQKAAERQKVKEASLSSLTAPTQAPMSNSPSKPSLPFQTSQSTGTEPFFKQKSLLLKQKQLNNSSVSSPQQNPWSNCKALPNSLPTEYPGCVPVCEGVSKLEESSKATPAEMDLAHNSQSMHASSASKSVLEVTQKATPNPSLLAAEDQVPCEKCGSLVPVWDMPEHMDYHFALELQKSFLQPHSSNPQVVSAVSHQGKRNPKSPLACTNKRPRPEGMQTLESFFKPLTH
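Fluorescent replication assay: 50 nM final substrate added after a 15 min room-temperature compound preincubation with 10 nM enzyme. Signal taken at 0 min and again at 10 min.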
Pol iota inh – qHTS for Inhibitors of Polymerase Iota | AID 588590, 2011 | Potency, µM (doses to about 115 µM), for the others: at the highest dose activity, negative = inhibition, most hits filed as inhibitors | DNA polymerase iota (Homo sapiens), Q9UNA4 | Pol iota fluorescent replication assay, 10 min | 390,000 tested, 1% active; note: potency is the fitted concentration of half-maximal effect
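Fluorescent replication assay read twice, at 0 min and 10 min after adding 50 nM (final) substrate. Enzyme (10 nM) and compounds were first incubated 15 min at room temperature; enzyme-free buffer wells were negative controls.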
TDP1 inh – qHTS Assay for Inhibitors of Tyrosyl-DNA Phosphodiesterase (TDP1); Tyrosyl-DNA phosphodiesterase 1 (Homo sapiens), Q9NUW8; recombinant TDP1, AlphaScreen DNA substrate cleavage; Potency, µM (top dose mostly 130 µM), for the others: top-dose activity change, negative = inhibition, most hits filed as inhibitors; 350,000 tested, 0.28% active; AID 485290, 2010; note: potency is the fitted concentration of half-maximal effect; % is set by controls: 0 for no effect and ±100 for the full control effect; nearly all actives have a fitted effect of over 40% in size
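Enzyme-compound mixtures sat 15 min at room temperature, followed by a 5 min reaction with 15 nM final substrate and 10 min with AlphaScreen beads. Recombinant human Tdp1 was used at 1 nM final.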
Pol beta inh-2 – Inhibitors of DNA Polymerase Beta: Hit validation; Potency, µM, most hits filed as inhibitors; Pol beta primer extension/strand displacement, fluorescence kinetic; shares compounds with Pol beta inh-1; AID 540280, 2011; 250 tested, 87% active; calls by dose curve; note: potency is the fitted concentration of half-maximal effect
Klenow inh – Inhibitors of DNA Polymerase Beta: Hit Validation in Klenow Fragment Assay | shares compounds with Pol beta inh-1 | Klenow exo- polymerase counter-screen, fluorescent DNA substrate | activity change, negative = inhibition, % at 57.1 µM | 250 tested, under 10 active
HIV RT counter – Inhibitors of DNA Polymerase Beta: Hit Validation in HIV-RT Assay; AID 540301, 2011; activity % (negative = inhibition, positive = activation), % at 57.1 µM; 250 tested, under 10 active; shares compounds with Pol beta inh-1; HIV-1 RT polymerase activity, counter-screen
POLB valid – Inhibitors of DNA Polymerase Beta: Hit Validation in Radiolabeled Extension Assay. shares compounds with Pol beta inh-1. radiolabeled primer extension gel assay, phosphorimager. inhibition, % at 10 µM. 110 tested, 91% active;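 active = inhibition at 10 µM of 30% or more; inconclusive = no clear call, values can overlap the other calls; inactive = inhibition at 10 µM under 30%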
Numbers without * were called inactive; ? = inconclusive; . = not tested or not shown; [ ] = remark or other dose. Unless noted, calls come from the whole dose curve; as a rule, active = well fitted curve in the direction sought with a large enough effect; inconclusive = small, poorly fitted or top-dose-only effect, or another doubt; inactive = no such curve, though single readings can be large; an effect the other way counts as inactive or inconclusive.

SMILES	Pol kappa inh	Pol beta inh-1	Pol eta inh	Pol iota inh	TDP1 inh	Pol beta inh-2	Klenow inh	HIV RT counter	others
COc1cc2[nH]c(=O)n(CCCC(=O)NCc3ccccc3)c(=O)c2cc1OC	-7.3%	34.9%	-10.0%	-17.1%	2.9%	.	.	.
N#Cc1c(=O)c2nc(NCCCO)ncc2n2c(=O)c3ccccc3[nH]c12	-29.7%	11.2µM*	39.8µM*	22.4µM*	3.6%	?	-37.8	-1.0	POLB valid=40.0*
CC(=O)c1ccc(NC(=O)C2=CC(c3ccc(C)cc3)=NS(=O)(=O)N2C)cc1	-4.8%	-15.1%	-25.0%	28.4%	17.1%	.	.	.
COc1cccc(NC(=O)CCc2nnc3n(Cc4ccccc4Cl)c(=O)c4ccccc4n23)c1	0.1%	-10.0%	-9.4%	22.8%	-3.9%	.	.	.
O=C(COC(=O)c1ccccc1Oc1ccccc1)NCc1ccco1	79.4µM*	20µM*	14.1µM*	?	0.0%	35.5*	-4.2	?
O=C(Nc1nc(-c2ccco2)c(-c2ccco2)s1)C1CC(=O)N(c2ccc3c(c2)OCCO3)C1 (stereo not drawn)	20µM*	8.91µM*	8.91µM*	7.94µM*	?	?	-26.0	-3.3	POLB valid=97.1*
COc1cc(/C=C(\C#N)c2nc3ccc(C)cc3[nH]2)c([N+](=O)[O-])cc1OC	-11.9%	?	?	-5.4%	8.6%	.	.	.
Cc1ccc2nc(/C(C#N)=C\c3cc(O)ccc3[N+](=O)[O-])[nH]c2c1	-10.7%	-1.3%	7.2%	194.3%	6.2%	.	.	.
COc1ccc(CCn2c(-c3ccccc3)nc3c(c(=O)c4ccccc4n3C)c2=O)cc1	.	-0.3%	.	.	2.7%	.	.	.
O=C(Cn1c(=O)n(-c2ccccc2Cl)c(=O)c2sc3ccccc3c21)NC1CCCCC1	-1.7%	16.8%	-8.9%	17.2%	6.4%	.	.	.
CCOc1ccc(C(=O)Nc2ccc(NC(=O)c3ccccc3)c(C)c2)cc1[N+](=O)[O-]	-1.7%	20µM*	-23.1%	153.2%	-1.9%	17.8*	-2.6	41.6
CCn1c(=NC(=O)c2ccc(N3C(=O)CCC3=O)cc2)sc2c(OC)ccc(OC)c21	?	10µM*	?	15.8µM*	-6.9%	?	-32.8	56.6	POLB valid=98.3*
CCCCCCCCCCN1CCOCCOCCN(CCCCCCCCCC)CCOCCOCC1	10.1%[60.1 µM]	.	.	.	4.3%	.	.	.
O=C(Nc1ccc2oc(=O)ccc2c1)c1ccc(-c2cccc(Cl)c2)o1	-9.8%	-21.0%	6.0%	11.2%	.	.	.	.
O=C(CN(CCc1c[nH]c2ccccc12)S(=O)(=O)c1ccccc1)N1CCCCCC1	-3.3%	.	.	-7.5%	.	.	.	.
O=C(Cn1c(=O)n(-c2ccccc2Cl)c(=O)c2sc3ccccc3c21)NC1CCCC1	-4.6%	0.5%	-15.7%	39.4%	3.8%	.	.	.
Cc1cc2c(s1)c1cnn(Cc3ccccc3Cl)c(=O)c1n2C	.	.	.	.	0.5%	.	.	.
O=C(Cn1cnc2sc(-c3ccccc3)cc2c1=O)NCc1ccco1	31.6µM*	7.94µM*	7.08µM*	10µM*	.	7.08*	-9.8	18.2
CCn1cc(C(=O)NCc2ccco2)c(=O)c2cc(F)c(N3CCN(C(=O)c4ccco4)CC3)cc21	?	14.1µM*	?	?	39.8µM*	?	-36.0	33.4
CCOc1ccc(S(=O)(=O)N2CCN(c3ccc(C)cc3C)CC2)c2ccccc12	4.1%	4.8%	-9.4%	9.8%	-1.9%	.	.	.
O=C(NCc1ccccc1)c1cccc(COc2ccc3c(c2)CCC3)c1	-10.2%	-25.7%	-13.1%	11.9%	-1.9%	.	.	.
COc1cc(OC)c(OC)cc1/C=C1\Oc2cc(OS(C)(=O)=O)ccc2C1=O	?	11.2µM*	50.1µM*	20µM*	.	35.5*	-30.1	16.8	POLB valid=96.3*
COc1ccc(-c2noc(-c3ccc(NC4CCCC4)c([N+](=O)[O-])c3)n2)cc1	-2.8%	3.2%	-7.7%	58.8%	5.7%	.	.	.
COc1ccccc1-c1nnc2n1N=C(c1ccc(O)c(O)c1)CS2	25.1µM*	3.98µM*	8.91µM*	12.6µM*	-12.2%	25.1*	-21.7	-14.5	POLB valid=36.9*
CCCCCCCCCC[n+]1ccc(/C=C/c2c(C)[nH]c3ccccc23)c2ccccc21	?	.	.	58.9%	.	.	.	.
SMILES	Pol kappa inh	Pol beta inh-1	Pol eta inh	Pol iota inh	TDP1 inh	Pol beta inh-2	Klenow inh	HIV RT counter	others
CCOC(=O)Cc1csc(NC(=O)c2sc3nc4ccc(CC)cc4cc3c2N)n1	-8.9%	5.62µM*	?	79.4µM*	2.0%	28.2*	-1.5	11.4	POLB valid=84.5*
C=CCn1c(=NC(=O)c2sc3ccccc3c2Cl)sc2cc(S(N)(=O)=O)ccc21	?	8.91µM*	?	25.9%	-3.0%	14.1*	-9.2	44.3
O=C(Nc1nnc(SCc2c(Cl)cccc2Cl)s1)C1CC(=O)N(c2ccc3c(c2)OCCO3)C1 (stereo not drawn)	?	7.08µM*	?	15.8µM*	.	?	-23.3	4.2
O=C(CSc1nc2c(cnn2-c2ccccc2)c(=O)[nH]1)c1ccc(Cl)cc1	3.9%	5.01µM*	?	?	0.2%	7.08*	-20.8	0.3
O=C(Nc1cccc(-c2nc3ccccc3[nH]2)c1)c1cccc(NC(=O)c2ccco2)c1	?	12.6µM*	50.1µM*	?	1.0%	31.6*	-9.4	62.4
O=C(COc1ccc(F)cc1)Nc1ccc2nc(SCC(=O)N3CCOCC3)sc2c1	-14.7%	7.7%	-9.7%	16.2%	2.6%	.	.	.
O=C(CSc1ccc(Cl)cc1)c1ccco1	28.2µM*	7.94µM*	22.4µM*	?	-8.3%	12.6*	-19.9	13.8
O=C(OCc1cc(=O)n2c(n1)sc1ccccc12)c1ccc2c(=O)n3c(nc2c1)CCC3	?	10µM*	?	?	50.1µM*	12.6*	-17.2	26.8
CCN(CC)S(=O)(=O)c1ccc(N2CCOCC2)c(NC(=O)c2c3c(nc4ccccc24)CCC3)c1	?	8.91µM*	35.5µM*	31.6µM*	-9.4%	25.1*	-22.4	19.4	POLB valid=87.5*
